Experimental data taken from PubChem BioAssay (NCI).
“And” between values parts separate entries of the source, which are not always exact repeats. Identical values can stand only once. This is part of a sample that, as a whole, favours compounds with a hit. Of some 83,000 tested, about 20% had one in any assay.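 Method: cells in 96-well plates; compound added at one concentration; 48 h incubation; percent growth measured; values under 10 scored active.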 Unmarked numbers belong to inactive results. The source made the active and inactive calls.

System: NCI-H23 lung
Experiment: NCI-60 one-dose screen, 48 h (100 = growth as untreated, 0 = no growth, -100 = all killed)
Conditions: 10 µM unless noted

Compound | growth
CN(Cc1ccccc1)c1nc(Cl)c(C2CC(c3ccc(F)cc3)=NN2C=O)s1 (stereo unspecified) | 84.2%
CCOC(=O)c1ccc(Nc2ncnc3c2cnn3-c2cccc(F)c2)cc1 | 110%
Cc1ccc2nc3ccccc3c(NCc3ccc(Cl)cc3)c2c1 | 46%
O=S(=O)(Nc1cc(Sc2cccc3cccnc23)c(O)c2ccccc12)c1ccc(F)cc1 | 17.7%
CCCCC1COc2cccc3c2N1C=C/C3=C\C(=O)N(C)c1cccc(Cl)c1 (stereo unspecified) | 97.5%
Cc1ccc(-c2nc3nc(-c4ccc(Cl)cc4)nc(N4CCCNCC4)c3o2)cc1 | 96.4%
COc1cc(NS(=O)(=O)C(C)C)cc(-c2cc(-c3ccc(N4CCNCC4)cc3)cnc2N)c1 | 84.1%
COCCn1cc(-c2csc(-c3cn(C)c4ccc(F)cc34)n2)c2cccnc21 | 76.3%
COc1ccc(NC(=O)Nc2ccccc2CNc2nc(Nc3ccc(OCCN4CCCC4)cc3)ncc2Cl)cc1 | 43.1%
COc1cc(CNC(=O)CCCC/C=C/C(C)C)ccc1O | 101%
CC(Sc1ccccc1)C(=O)O (stereo unspecified) | 96%
Cc1ccc(-c2nc3nc(-c4ccccc4)nc(N4CCCNCC4)c3o2)cc1 | 19.4%
CCCCn1c(C(=O)c2c[nH]c3ccccc23)n[nH]c1=S | 92.6%
O=C1C(=C(O)c2ccccc2)C(=O)c2ccccc21 | 103%
COc1ccc(-c2c[nH]c(C(=O)O)c2-c2cc(OC)c(OC)c(OC)c2)cc1 | 48.5%
O=C(Nc1ccc2ccccc2c1)c1cc2ccccc2cc1O | 81.5%
N=C(N)SCc1c2ccccc2c(CSC(=N)N)c2ccccc12 | 54.4%
NNCCc1ccccc1 | 103% and 88.8%
Brc1ccc(/C=C(/C2=NCCN2)n2ccc3ccccc32)cc1 | 87%

Compound | growth
C=C(c1ccc(C(=O)O)cc1)c1cc2c(cc1C)C(C)(C)CCC2(C)C | 81.7% and 81.9%
N=C(N)c1ccc(-c2ccc(-c3ccc(Cl)c(Cl)c3)s2)cc1 | 63.1%
C=C(CN1CC=CCC1)[C@@H]1CC[C@]2(COC(C)=O)CC[C@]3(C)[C@H](CC[C@@H]4[C@@]5(C)CC[C@H](O)C(C)(C)[C@@H]5CC[C@]43C)[C@@H]12 | 102%
O=[N+]([O-])c1cc(C(F)(F)F)ccc1Sc1ccc(C(F)(F)F)cc1[N+](=O)[O-] | 63.1%
CCn1cc(C(=O)NN=C2CCCC2)c(=O)c2ccc(C)nc21 | 98.9%
O=C(Nc1ccc(Cl)c(Cl)c1)Nc1ccc(Cl)c(Cl)c1 | -36.5% (active) and 4.84% (active)
Cn1c(=O)c2c(nc(Nc3cc(=O)[nH]c(=O)[nH]3)n2Cc2ccccc2)n(C)c1=O | 91.5%
CCOC(=O)c1c(-c2ccc(OC)cc2)c(C#N)c2c(C#N)c(N)nn2c1N | 62.2%
COc1cc(/C=N/NC(=O)CCN2c3ccccc3Sc3ccccc32)cc(OC)c1OC | 71.8%
O/N=C(/c1ccccc1)c1ccc2c3c(cccc13)CC2 | 97.3% and 95.1%
COc1cc(-c2nc3occn3c2-c2ccnc(NCCCNS(=O)(=O)c3ccc(O)cc3)n2)ccc1F | 92.6%
CN(C)c1ccc2nc3ccc(=O)cc-3sc2c1 | 11.1% and 22%
ON=C1CCCCCCCC1 | 99.6% and 98%
[Cu+].[NH-][C@H]1C[N-]C(=O)[C@H]([C@H]2CCN=C(N)N2)[N-]C(=O)/C(=C\NC(N)=O)[N-]C(=O)[C@H](CNC(=O)C[C@@H](N)CCCN)[N-]C(=O)[C@H](CO)[N-]C1=O | 105%
CC(C)=CCc1cc(O)c(O)c2oc3cc(O)cc(O)c3c(=O)c12 | 51.1%
Cc1ccc(S(=O)(=O)OC[C@@]2(C)CC[C@]3(C)CC[C@]4(C)C(=CC[C@@H]5[C@@]6(C)CCCNC(C)(C)[C@@H]6CC[C@]54C)[C@@H]3C2)cc1 | -64.5% (active)
COc1cc(C=O)ccc1Oc1ccc([N+](=O)[O-])cc1[N+](=O)[O-] | 95.6%
COc1cc2ncnc(Nc3ccc(F)c(Cl)c3)c2cc1OCC(=O)N1CCCCC1 | 91%
CCN1C(=S)N(CC)C2C1NC(=S)N2/N=C/C=C/c1ccccc1 (stereo unspecified) | 58.5%

System: NCI-H226 lung
Experiment: as above
Conditions: 10 µM unless noted

Compound | growth
CN(Cc1ccccc1)c1nc(Cl)c(C2CC(c3ccc(F)cc3)=NN2C=O)s1 (stereo unspecified) | 95.9%
CCOC(=O)c1ccc(Nc2ncnc3c2cnn3-c2cccc(F)c2)cc1 | 94.6%
Cc1ccc2nc3ccccc3c(NCc3ccc(Cl)cc3)c2c1 | 72.3%
O=S(=O)(Nc1cc(Sc2cccc3cccnc23)c(O)c2ccccc12)c1ccc(F)cc1 | 44.3%
CCCCC1COc2cccc3c2N1C=C/C3=C\C(=O)N(C)c1cccc(Cl)c1 (stereo unspecified) | 100%
Cc1ccc(-c2nc3nc(-c4ccc(Cl)cc4)nc(N4CCCNCC4)c3o2)cc1 | 111%
COc1cc(NS(=O)(=O)C(C)C)cc(-c2cc(-c3ccc(N4CCNCC4)cc3)cnc2N)c1 | 61.1%
COCCn1cc(-c2csc(-c3cn(C)c4ccc(F)cc34)n2)c2cccnc21 | 83%
COc1ccc(NC(=O)Nc2ccccc2CNc2nc(Nc3ccc(OCCN4CCCC4)cc3)ncc2Cl)cc1 | 76.1%
COc1cc(CNC(=O)CCCC/C=C/C(C)C)ccc1O | 94.2% and 92.4%
CC(Sc1ccccc1)C(=O)O (stereo unspecified) | 99.3%
Cc1ccc(-c2nc3nc(-c4ccccc4)nc(N4CCCNCC4)c3o2)cc1 | 88.9%
CCCCn1c(C(=O)c2c[nH]c3ccccc23)n[nH]c1=S | 92.5%
O=C1C(=C(O)c2ccccc2)C(=O)c2ccccc21 | 104%
COc1ccc(-c2c[nH]c(C(=O)O)c2-c2cc(OC)c(OC)c(OC)c2)cc1 | 88.9%
O=C(Nc1ccc2ccccc2c1)c1cc2ccccc2cc1O | 91.6%
N=C(N)SCc1c2ccccc2c(CSC(=N)N)c2ccccc12 | 71.2%
NNCCc1ccccc1 | 93.3% and 75.7%
Brc1ccc(/C=C(/C2=NCCN2)n2ccc3ccccc32)cc1 | 62.1%

Compound | growth
C=C(c1ccc(C(=O)O)cc1)c1cc2c(cc1C)C(C)(C)CCC2(C)C | 76% and 86.3%
N=C(N)c1ccc(-c2ccc(-c3ccc(Cl)c(Cl)c3)s2)cc1 | 98.9%
C=C(CN1CC=CCC1)[C@@H]1CC[C@]2(COC(C)=O)CC[C@]3(C)[C@H](CC[C@@H]4[C@@]5(C)CC[C@H](O)C(C)(C)[C@@H]5CC[C@]43C)[C@@H]12 | 92.5%
O=[N+]([O-])c1cc(C(F)(F)F)ccc1Sc1ccc(C(F)(F)F)cc1[N+](=O)[O-] | 90.9%
CCn1cc(C(=O)NN=C2CCCC2)c(=O)c2ccc(C)nc21 | 82.9%
O=C(Nc1ccc(Cl)c(Cl)c1)Nc1ccc(Cl)c(Cl)c1 | 23.7%
Cn1c(=O)c2c(nc(Nc3cc(=O)[nH]c(=O)[nH]3)n2Cc2ccccc2)n(C)c1=O | 86.6%
CCOC(=O)c1c(-c2ccc(OC)cc2)c(C#N)c2c(C#N)c(N)nn2c1N | 61.5%
COc1cc(/C=N/NC(=O)CCN2c3ccccc3Sc3ccccc32)cc(OC)c1OC | 79.3%
O/N=C(/c1ccccc1)c1ccc2c3c(cccc13)CC2 | 100%
COc1cc(-c2nc3occn3c2-c2ccnc(NCCCNS(=O)(=O)c3ccc(O)cc3)n2)ccc1F | 96.8%
CN(C)c1ccc2nc3ccc(=O)cc-3sc2c1 | 71.8%
ON=C1CCCCCCCC1 | 105%
[Cu+].[NH-][C@H]1C[N-]C(=O)[C@H]([C@H]2CCN=C(N)N2)[N-]C(=O)/C(=C\NC(N)=O)[N-]C(=O)[C@H](CNC(=O)C[C@@H](N)CCCN)[N-]C(=O)[C@H](CO)[N-]C1=O | 105%
CC(C)=CCc1cc(O)c(O)c2oc3cc(O)cc(O)c3c(=O)c12 | 96.9%
Cc1ccc(S(=O)(=O)OC[C@@]2(C)CC[C@]3(C)CC[C@]4(C)C(=CC[C@@H]5[C@@]6(C)CCCNC(C)(C)[C@@H]6CC[C@]54C)[C@@H]3C2)cc1 | 19.7%
COc1cc(C=O)ccc1Oc1ccc([N+](=O)[O-])cc1[N+](=O)[O-] | 99.9%
COc1cc2ncnc(Nc3ccc(F)c(Cl)c3)c2cc1OCC(=O)N1CCCCC1 | 86.8%
CCN1C(=S)N(CC)C2C1NC(=S)N2/N=C/C=C/c1ccccc1 (stereo unspecified) | 64.5%
